Screening results from PubChem BioAssay.
ELG1 DNA repair – blocks ELG1-dependent DNA repair in HEK293T cells. 330,000 tested, 2.3% active. HEK293T ELG1-luciferase reporter, luminescence, 16 h; DNA damage induced by 5-fluorouridine. Potency, µM (top dose mostly 46.1 µM), for inactives: top-dose activity change, negative = inhibition, usual class: inhibitors; note: % is set by controls: 0 for no effect and ±100 for the full control effect; nearly all actives have a fitted effect of over 55% in size
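In this reporter screen, reduction of luminescence relative to DMSO vehicle indicated activity. Compounds and 5-fluorouridine were added together to 2,000 cells per well, incubated for 16 hr at 37 °C, then developed with ONE-Glo.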
p53 reactivator – re-activators of mutant p53; AID 504706; 320,000 tested, 0.063% active; Potency, µM (top dose mostly 92.2 µM), for the others: at the top dose activity change, positive = activation, usual class: activators; H1299 p53-A138V BP100-luciferase reporter, luminescence, 24 h; note: % of control where 0% means no effect; nearly all actives have a fitted effect of over 45% in size
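H1299 (p53-null), stable ts p53-A138V + BP100-Luc; 1000 cells/well, Opti-MEM/10% FBS; cpd 4 pt, 1:5; 24 h, 37 deg C, 5% CO2; detection reagent 10 min RT; luminescence.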
SW480 rereplic – inducers of DNA re-replication in SW480 colon cancer cells | SW480 DNA re-replication, Hoechst DNA content imaging, 48 h | Potency, µM (doses to about 46.1 µM), without a hit: at the top dose re-replication activation, actives largely listed as activators | 340,000 tested, 1.8% active | AID 624297; note: % of control where 0% means no effect; nearly all actives have a fitted effect of over 55% in size
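Readout is total intensity of Hoechst-stained nuclei, excited at 405 nm and collected at 500-530 nm. Compound treatment lasted 48 hr at 37 C in 5% CO2 before staining.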
A-T KAP1 phos – potential ataxia-telangiectasia treatments restoring KAP-1 phosphorylation; 320,000 tested, 0.19% active; F2112 A-T fibroblasts, KAP-1 phosphorylation AlphaLISA; neocarzinostatin DNA damage 30 min before lysis; Potency, µM (series often up to 57.5 µM), inactives show at the highest dose activation, actives largely listed as activators; note: % of control where 0% means no effect; nearly all actives have a fitted effect of over 45% in size
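hTERT-immortalized A-T patient fibroblasts (F2112), 500 cells/well in OPTI-MEM, 1% FBS, got compounds for 60 min, then NCS for 30 min at 37C. Lysates were then assayed for phospho-KAP-1 by AlphaLISA (anti-pKAP1 donor, anti-KAP1 acceptor beads), 6 hr at 25C.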
MCF10A rerep – inducers of DNA re-replication in MCF 10A breast cells; MCF 10A DNA re-replication, Hoechst nuclear intensity, 48 h; 350,000 tested, 2.9% active; Potency, µM (top dose mostly 46.1 µM), inactives show at the top dose activity, positive = re-replication, usual class: activators; note: % of control where 0% means no effect; nearly all actives have a fitted effect of over 50% in size
ELG1 genotox – induces genotoxicity in HEK293T cells with luciferase-tagged ELG1; Potency, µM (highest dose often 46 µM), for inactives: at the top dose activity change, positive = activation, usual class: activators; HEK293T ELG1-luciferase reporter, luminescence, 16 h; 330,000 tested, 1.3% active; note: % of control where 0% means no effect; nearly all actives have a fitted effect of over 60% in size
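16 hr compound incubation (37 °C, 5% CO2) of HEK293T cells carrying luciferase-tagged ELG1; luciferase then measured by ONE-Glo luminescence after 30 min at RT.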
An asterisk follows results filed as active; u = inconclusive; x = no result shown. This is a sample that favours compounds with a hit; in the whole collection about 7.1% have one here. Calls come from the whole dose curve; as a rule, active = well fitted curve in the direction sought with a large enough effect; inconclusive = small, poorly fitted or top-dose-only effect, or another doubt; inactive = no such curve, though single readings can be large; an effect the other way counts as inactive or inconclusive. Potency is the fitted concentration of half-maximal effect.

SMILES | ELG1 DNA repair | p53 reactivator | SW480 rereplic | A-T KAP1 phos | MCF10A rerep | ELG1 genotox
O=[N+]([O-])c1cc(-c2nnc(Nc3ccccc3)c3ccccc23)ccc1N1CCOCC1 | 18.4µM* | -15.6% | -0.7% | 6.8% | u | -5.4%
CNc1ccccc1C(C)(C)c1cc(-c2cc(C)cc(C)c2)no1 | -2.6% | 2.5% | u | 8.2% | u | -3.2%
COc1ccc(CCN2C(=O)c3[nH]nc(-c4ccccc4O)c3C2c2ccccc2)cc1OC (configuration not stated) | 13µM* | -5.9% | u | -6.0% | u | -18.5%
Cc1cc(C)cc(NC(=O)c2ccc(N3C(=O)C4CCCCC4C3=O)cc2)c1 (configuration not stated) | 12.5% | -1.3% | -0.3% | 1.8% | 7.5% | -0.8%
COc1ccc(C2=NN(c3nc(-c4ccc(CNC(C)=O)cc4)cs3)C(c3ccco3)C2)cc1 (configuration not stated) | 5.5% | 8.3% | u | 9.1% | 2.59µM* | -4.1%
CCN(CC)C(=O)[C@H]1CC(CC(=O)NCc2ccco2)C(=O)N2CCc3c([nH]c4ccc(OC)cc34)[C@]12C (some centres not stated) | -0.3% | -6.8% | 2.9% | 4.6% | -1.3% | 10.3%
CCS(=O)(=O)N1Cc2ccccc2CC1C(=O)Nc1ccc(F)c(F)c1F (configuration not stated) | 22.1% | 7.7% | -12.0% | 14.3% | -8.9% | 5.1%
CC(=O)c1sc(N/N=C\c2cccc(Br)c2)nc1C | u | u | 10.6% | -1.3% | 13µM* | 5.9%
CCCCC(=O)N1CCN(c2nc3ccc(OCC)cc3s2)CC1 | 0.7% | 3.4% | -2.5% | 6.8% | 10.3% | -7.2%
O=C(CN1CCN(c2cccc(Cl)c2)CC1)Nc1ccc([N+](=O)[O-])cc1C(=O)Nc1ccccc1F | 14.6µM* | -1.5% | -10.1% | -3.9% | 5.3% | -7.5%
CN(C)c1ccc(/C=N/NC(=O)C(=O)/C=C2\NC3(CCCC3)Cc3ccccc32)cc1 | 11.6µM* | -6.1% | -4.3% | -12.7% | 21.9% | -3.4%
COc1ccc(/C(N)=N/OC(=O)c2cccs2)cc1 | u | u | -13.3% | -6.3% | 9.3% | 8.2µM*
COc1ccc(CCNC(=O)c2cccc(S(=O)(=O)N3CCCCC3)c2)cc1 | u | 1.1% | -60.2% | 1.2% | -24.5% | -5.2%
O=C(CNS(=O)(=O)c1ccc(Br)s1)NCc1ccccc1 | -3.1% | -2.6% | 2.82µM* | 0.3% | u | 0.2%
Cn1c(SCC(=O)NCC2CCCO2)nnc1-c1ccco1 (configuration not stated) | u | 11.7% | 2.3% | 2.9% | -9.6% | -1.2%
CC(Oc1ccccc1)C(=O)N1CCN(C(=O)C(C)Oc2ccccc2)CC1 (configuration not stated) | 6.51µM* | -10.1% | -6.9% | 1.8% | 1.2% | -12.0%
COc1ccccc1CCC(=O)OCC(=O)Nc1ccc2[nH]c(=O)[nH]c2c1 | 10.9% | 0.4% | -1.4% | 3.2% | 0.4% | -0.2%
COc1ccc(C2=Nn3c(nnc3-c3ccccc3Cl)SC2)cc1OCC1CC1 | u | 1.0% | 16.4µM* | -6.9% | u | -1.5%
Cc1c(C(=O)C(=O)N2c3ccccc3CC2C)c2ccccc2n1C (configuration not stated) | u | -5.6% | u | 2.9% | u | 0.0%
Cc1nn(-c2ccccc2)c(C)c1/C=N/NC(=O)c1cc(-c2ccc(Br)s2)[nH]n1 | 8.2µM* | -8.6% | 14.6µM* | -7.0% | 4.11µM* | -30.9%
Cc1ccc(S(=O)(=O)N2CCOCC2)cc1NC(=O)c1cc2c(s1)CCC2 | 23.1µM* | -5.3% | -0.3% | -1.5% | 6.2% | -4.7%
Cc1ccc(SCC(=O)Nc2ccccc2N2CCOCC2)cc1 | -9.6% | -1.2% | -10.1% | 2.5% | -11.5% | -5.9%
CCOC(=O)C1=C(COC(=O)CCc2ccccc2)NC(=O)NC1C (configuration not stated) | 27.1% | 2.2% | -9.6% | 7.2% | 2.8% | -0.1%
Cc1ccc(Cn2c(/C=C/c3ccco3)nc3ccccc32)cc1 | u | u | -9.2% | 4.1% | -2.3% | u
Cc1ccc(S(=O)(=O)c2cc3c(=O)n4ccccc4nc3n(CCCN3CCOCC3)c2=N)cc1C | 1.0% | 0.4% | 23.1µM* | 6.6% | 23.1µM* | 0.5%
CCOc1ccc(Cl)cc1CN1CCOCC1 | 0.3% | 0.2% | 0.4% | -3.5% | 12.3% | -1.2%
